# Hit rate of the full screen: of about 310,000 compounds, about 2,200 (0.71%) showed an effect of 50% or more. The effect is printed as a negative number. The list comes from a sample in which strong results are over-represented; it also holds similar structures and randomly drawn compounds.
# Target: human ether-à-go-go-related gene (hERG) potassium channel (human, UniProt Q12809)
# Experiment: primary screen, population patch clamp on CHO cells stably expressing hERG; higher = less effect of the substance
# Chain of human ether-à-go-go-related gene (hERG) potassium channel (Q12809 whole entry, looked up): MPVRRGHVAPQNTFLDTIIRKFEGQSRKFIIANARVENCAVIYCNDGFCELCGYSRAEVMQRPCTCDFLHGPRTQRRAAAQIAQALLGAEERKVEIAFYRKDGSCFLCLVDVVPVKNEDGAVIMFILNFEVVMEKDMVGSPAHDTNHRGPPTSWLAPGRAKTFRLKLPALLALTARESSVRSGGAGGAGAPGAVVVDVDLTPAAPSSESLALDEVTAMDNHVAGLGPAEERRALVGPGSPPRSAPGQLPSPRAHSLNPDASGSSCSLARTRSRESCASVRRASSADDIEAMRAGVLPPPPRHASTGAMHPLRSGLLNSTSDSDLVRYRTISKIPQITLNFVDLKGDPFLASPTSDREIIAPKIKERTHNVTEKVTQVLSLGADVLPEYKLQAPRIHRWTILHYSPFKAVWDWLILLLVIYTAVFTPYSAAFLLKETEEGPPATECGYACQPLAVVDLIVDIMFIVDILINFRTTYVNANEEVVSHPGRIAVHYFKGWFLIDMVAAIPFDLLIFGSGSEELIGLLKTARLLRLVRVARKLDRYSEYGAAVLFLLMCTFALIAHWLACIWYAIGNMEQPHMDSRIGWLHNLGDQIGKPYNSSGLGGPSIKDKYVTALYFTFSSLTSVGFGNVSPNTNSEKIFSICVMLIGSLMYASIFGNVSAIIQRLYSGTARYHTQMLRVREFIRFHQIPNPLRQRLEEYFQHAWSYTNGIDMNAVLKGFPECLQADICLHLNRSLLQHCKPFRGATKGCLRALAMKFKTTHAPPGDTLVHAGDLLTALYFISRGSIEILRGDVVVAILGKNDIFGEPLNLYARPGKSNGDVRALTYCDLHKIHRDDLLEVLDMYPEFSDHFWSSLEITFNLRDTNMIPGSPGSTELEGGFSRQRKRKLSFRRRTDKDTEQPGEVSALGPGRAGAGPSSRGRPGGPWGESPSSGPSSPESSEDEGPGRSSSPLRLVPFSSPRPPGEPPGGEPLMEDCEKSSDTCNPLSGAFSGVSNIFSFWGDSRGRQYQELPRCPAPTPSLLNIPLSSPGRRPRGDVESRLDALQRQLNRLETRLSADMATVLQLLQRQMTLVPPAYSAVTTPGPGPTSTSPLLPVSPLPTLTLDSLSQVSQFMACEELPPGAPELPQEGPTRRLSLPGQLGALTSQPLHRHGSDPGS
row,SMILES,"hERG current change (%, negative = inhibition) at 1uM"
1,COc1ccc(CN2CCN(CCCc3ccccc3)CC2)c(OC)c1,-64.9%
2,O=C(CSC1=NS(=O)(=O)c2cc(F)ccc2N1)Nc1cccc(F)c1,2.39%
3,OCC1(CCc2ccccc2)CCN(Cc2c(F)ccc(F)c2F)CC1,7.97%
4,CC(C)(C)c1csc(NC(=O)c2c(F)c(F)c(F)c(F)c2F)n1,-2.19%
5,COC(=O)C1=C(c2ccc(F)cc2OCc2ccccc2)C[C@@H]2CC[C@H]1N2C(=O)NCCNC(C)=O,16.4%
6,Br.c1ccc(C2CNCc3c2ccc2ccccc32)cc1 (stereo not drawn),1.84%
7,COC(=O)c1[nH]c2ccccc2c1NC(=O)CN1CCN(Cc2ccc3c(c2)OCO3)CC1,-70.3%
8,COc1ccc(-n2c(-c3ccc(Br)cc3)c[n+]3c2CCC3)cc1.[Br-],-21%
9,Cn1nnnc1SCC(=O)NC(C)(C)C,7.36%
10,Cc1ccc(CN2CCCC(C(=O)c3ccc4c(c3)OCO4)C2)cc1C (stereo not drawn),-27.1%
11,COCCCNC(=O)c1cc2c(=O)n3cc(C)ccc3nc2nc1NCC1CCCO1 (stereo not drawn),-26.6%
12,O=C(O)C(=O)O.OC(COC(c1ccc(F)cc1)c1ccc(F)cc1)CN1CCCC(C(F)(F)F)C1 (stereo not drawn),14%
13,O=C(CC1SC(=Nc2ccccc2F)N(CCN2CCOCC2)C1=O)Nc1ccc(F)cc1F (stereo not drawn),1.58%
14,CNC(=O)c1cc2c(=O)n3cc(C)ccc3nc2n(C(C)C)c1=N,-81.9%
15,COc1cc(NC(=O)[C@H]2CSCN2C(=O)[C@@H]2CCC(=O)N2)cc(OC)c1OC,10.8%
16,O=[N+]([O-])c1ccc(CN2CCOCCOCCN(Cc3ccc([N+](=O)[O-])cc3)CCOCC2)cc1,-86.9%
17,CCC(c1nnnn1CS(=O)(=O)c1ccc(C)cc1)N1CCC(C(N)=O)CC1.Cl (stereo not drawn),-3.7%
18,CCCCCCn1cc(C(=O)O)c(=O)c2cc(F)c(N3CCCCC3)cc21,14%
19,CCN(CC(=O)NCc1ccc(Cl)cc1)C(=O)CCC(=O)c1ccc(F)cc1,-52.2%
20,Cc1cc(OCC(=O)NC(Cc2c[nH]c3ccc(O)cc23)C(=O)O)c2c(C)c(C)c(=O)oc2c1 (stereo not drawn),14.5%

row,SMILES,"hERG current change (%, negative = inhibition) at 1uM"
1,CCn1c(=N)n(CCOc2ccc(OC)cc2)c2ccccc21,-25.5%
2,O=C(O)c1cn(Cc2ccccc2)c2ccccc2c1=O,-43.6%
3,CCC1CCC(N2CCN(c3ccc([N+](=O)[O-])cc3)CC2)CC1 (stereo not drawn),-74.5%
4,CCOc1cc(/C=C2\C(=O)ON=C2c2ccccc2)ccc1OC,17.4%
5,CC(C)n1c(N)c(C#N)c2ccc([N+](=O)[O-])cc2c1=O,-6.91%
6,O=C(N/N=C/c1cc(Cl)cc([N+](=O)[O-])c1O)C(O)(c1ccccc1)c1ccccc1,-62.4%
7,OCC1(Cc2ccccc2)CCN(Cc2cnn(-c3ccccc3F)c2)CC1,-4.22%
8,CN1CCN(C(=O)c2cnn(-c3ccccc3)c2NC(=O)c2ccccc2Br)CC1,15.2%
9,CCc1cc2c(=O)n(Cc3ccco3)c(SCC(=O)NC3CCS(=O)(=O)C3)nc2s1 (stereo not drawn),-29.7%
10,COc1ccccc1OCC(=O)NCCS(=O)(=O)N1CCN(c2ccc(F)cc2)CC1,-3.49%
11,Cl.O=C(c1ccc(Cl)cc1)N1CCN(CCc2ccccn2)CC1,-53.7%
12,CN1CCN(C(=O)c2cnn(-c3ccccc3)c2NC(=O)c2ccccc2)CC1,10.4%
13,Cc1cc(C)nc(SCC(=O)c2ccc(O)c(O)c2)n1,16%
14,CCOC(=O)c1ccc2c(c1)n(CCO)c(C)[n+]2CC.[I-],6.24%
15,O=S(=O)(c1cccs1)N1CCN(c2ccnc3cc(Cl)ccc23)CC1,-2.74%
16,COc1ccccc1OCCNC(=O)/C=C/c1ccc([N+](=O)[O-])cc1,-9.26%
17,Cl.O=C(OCCN1CCOCC1)c1ccc2c(c1)OCCO2,8.19%
18,O=C(COc1ccc(Br)cc1)N1CCN(C2CCCC2)CC1,-42.1%
19,CCOc1ccc(OCC(=O)N2CCC3(CC2)CC(=O)c2ccccc2O3)cc1,-56.8%
20,O=C(CSc1nc2ccccc2c(=O)n1CC1CCCO1)NCCc1ccccc1 (stereo not drawn),19.6%

row,SMILES,"hERG current change (%, negative = inhibition) at 1uM"
1,C=CC(=O)NC(C)(C)CCN1CCOCC1,8.55%
2,COc1ccc(-n2c(C)c3c(OC)cccc(=O)c3c2C)cc1,0.316%
3,CCOC(=O)C1(Cc2cccc(OC)c2)CCN(Cc2ccc(C)s2)CC1,-53.1%
4,COCCn1c(SCC(=O)Nc2ccc(OC)cc2)nnc1-c1ccoc1C,12.2%
5,CCOc1cc(N2CCOCC2)c(OCC)cc1NC(=O)Cn1nc(C)c([N+](=O)[O-])c1C,6.15%
6,CCc1ccc(CNC(=O)CCCC(=O)n2nc(C)c3ccccc32)cc1,16.1%
7,CCOc1ccc(S(=O)(=O)N(CC(=O)NCc2ccncc2)c2ccc(C)cc2)cc1,-14.6%
8,CCOC(=O)C1(Cc2cccc(OC)c2)CCN(Cc2cccn2-c2nccs2)CC1,-77.7%
9,Clc1ccc(CN2CCC(Cc3ccccc3)CC2)cc1,12.3%
10,CC1CCc2c(sc3nc(CN4CCN(S(=O)(=O)c5ccccc5[N+](=O)[O-])CC4)[nH]c(=O)c23)C1 (stereo not drawn),-0.366%
11,Cn1nc(C(F)(F)F)c2cc(C(=O)N3CCOCC3)sc21,5.87%
12,Cc1ccc(Cn2c(=N)c(C(=O)NC3CCCCC3)cc3c(=O)n4ccccc4nc32)cc1,-5.62%
13,COc1ccc(-c2[nH]ncc2CN2CCCC(C(=O)c3cccc(OC)c3)C2)cc1 (stereo not drawn),-29.5%
14,CSc1ccc(/C=c2\s/c(=C\C(=O)C(C)(C)C)n(CC(=O)NCCC3=CCCCC3)c2=O)cc1,-3.41%
15,O=C(/C=C/c1ccccc1Cl)c1cccnc1,6.53%
16,Cc1ccccc1NC(=O)C1CCN(c2cc(-c3ccccc3)nc3ncnn23)CC1,5.72%
17,O=C(COc1ccc2c3c(c(=O)oc2c1)CCCC3)N1C[C@H]2C[C@@H](C1)c1cccc(=O)n1C2,-6%
18,N#Cc1ccc(OCC(=O)N2CCN(S(=O)(=O)c3cccs3)CC2)cc1,-54.7%
19,O=c1c2ccccc2ncn1-c1ccc2c(c1)OCCO2,2.75%
20,COc1cc(CN2CCC(Cc3ccccc3)CC2)cc(OC)c1OC.O=C(O)C(=O)O,-12%
